According to PubChem BioAssay (NCI):
About 79,000 compounds went through this panel and 15% of them were active in at least one assay; those are over-represented in the sample as a whole. Rule as the data show it: active = growth inhibition above about 70%; inactive = the rest.

Tests used:
[1] = NCI Yeast Anticancer Drug Screen. Data for the rad50 strain (AID 155);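 also: 0% = growth of vehicle-only cultures of the same strain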; details: S. cerevisiae rad50 strain growth inhibition; at 50.0 µM; active compounds read high
How it was run: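 Relative growth inhibition (compound vs vehicle) was measured in yeast with a defined repair-gene alteration.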

[2] = NCI Yeast Anticancer Drug Screen. Data for the mec2-1 strain (AID 157); details: S. cerevisiae mec2-1 strain, at 50.0 µM, active compounds read high
How it was run: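 Compounds were applied to mec2-1 yeast cells. Their growth was then compared with that of vehicle-treated cultures to give growth inhibition.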

[3] = NCI Yeast Anticancer Drug Screen. Data for the sgs1 mgt1 strain (AID 161);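 also: 0% = growth of cultures given vehicle only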; details: S. cerevisiae sgs1 mgt1 strain, at 50.0 µM, active compounds read high
How it was run: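 This yeast growth screen uses a strain with defined DNA-repair lesions; compound-treated growth is compared with vehicle-treated growth.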

[4] = NCI Yeast Anticancer Drug Screen. Data for the cln2 rad14 strain (AID 165);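 also: 0% = growth equal to vehicle treated cultures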; details: S. cerevisiae cln2 rad14 strain, at 50.0 µM, active compounds read high
How it was run: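 Strain: cln2 rad14 yeast, altered in cell cycle control and DNA damage repair. Read-out: growth inhibition vs vehicle.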

[5] = NCI Yeast Anticancer Drug Screen. Data for the bub3 strain (AID 167); details: S. cerevisiae bub3 mutant strain, at 50.0 µM, active compounds read high
How it was run: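 Screening used yeast with an engineered genetic alteration affecting cell cycle control. Compound-exposed cultures were compared with vehicle cultures, and reduced growth was taken as inhibition.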

[6] = NCI Yeast Anticancer Drug Screen. Data for the mlh1 rad18 strain (AID 175); details: S. cerevisiae mlh1 rad18 strain growth inhibition; at 50.0 µM; active compounds read high
How it was run: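 A repair-deficient yeast strain is exposed to test compound, and growth is scored relative to vehicle-treated controls.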

Measured: growth inhibition

CCOC(=O)C(CNCc1ccccc1)(c1ccccc1)c1ccccc1
inactive: [1] -6.5% | [2] -4.85% | [3] -23.9% | [4] -31.3% | [5] 9.95% | [6] 2.45%

CCN(CC)C(=O)C1CCN(Cc2c[nH]c3ccccc23)CC1
inactive: [1] -3.05% | [2] -6.85% | [3] -10.2% | [4] -53% | [5] 2.75% | [6] -0.2%

CC1(C)C2(SCCS2)C(C)(C)C12SCCS2
inactive: [1] 22.9% | [2] 3.05% | [3] 17.9% | [4] 3.75% | [5] 11.4% | [6] 5.4%

CC(C)NCC(=O)CCCBr
inactive: [1] -5.15% | [2] 0.85% | [3] -3.8% | [4] -23.1% | [5] 5.45% | [6] 10.8%

COc1ccc(S(=O)(=O)N(CC(=O)O)c2ccccc2)cc1
inactive: [1] -19.3% | [2] -6% | [3] -4.35% | [4] -6.15% | [5] -7.75% | [6] -0.7%

c1ccc2c(c1)Cc1c(-c3ccncc3)n[nH]c1-2
inactive: [1] 48.8% | [2] 33% | [3] 41.6% | [4] 10.3% | [5] 19.3% | [6] 60.1%

O=C(CCBr)Nc1ccccc1
inactive: [1] 11.1% | [2] -15.2% | [3] -7.15% | [4] -38.2% | [5] -7.35% | [6] -26.4%

O=C(O)c1nc(-c2ccccc2)[nH]c1C(=O)O
inactive: [1] 20.5% | [2] 5.6% | [3] 12.8% | [4] -15.8% | [5] 30.6% | [6] 24.4%

COc1ccccc1N=Nc1c(-c2ccccc2)nn(C(=O)CC(=O)Nc2cccc(C)c2)c1-c1ccccc1
inactive: [1] 29.1% | [2] 17.5% | [3] 4.9% | [4] 5.65% | [5] 52.5% | [6] 27.3%

O=[N+]([O-])c1ccc(S(=O)(=O)n2cccc2)cc1
inactive: [1] 0.9% | [2] 8.8% | [3] -8.05% | [4] -20.9% | [5] 3.6% | [6] -19.8%

CC(=O)Nc1ccc(CCc2ccc(NC(C)=O)cc2)cc1
inactive: [1] -2.9% | [2] -13.7% | [3] -7.3% | [4] -60.2% | [5] 5.6% | [6] -12.3%

[Cu+2].[Cu+2].[O-]c1ccccc1C=Nc1ccccc1[O-].[O-]c1ccccc1C=Nc1ccccc1[O-]
inactive: [1] 7.25% | [2] -0.95% | [3] -1.2% | [4] 16.9% | [5] 2.1% | [6] 1.55%

CC1(C)OC[C@@H](N)[C@@H](O)CO1
inactive: [1] -9.35% | [2] 12.6% | [3] 0.05% | [4] -31.9% | [5] 0.55% | [6] 1.95%

CC(O)C(N=Cc1nc(-c2ccccc2)oc1O)C(=O)O (stereo not given)
inactive: [1] -3.25% | [2] -6.55% | [3] 0% | [4] 1.2% | [5] -0.15% | [6] 7.05%

O=CC1OC(c2ccccc2)OC1C1OC(c2ccccc2)OC1C=O (stereo not given)
inactive: [1] 19.4% | [2] 13.7% | [3] 19.2% | [4] -22.6% | [5] 17.9% | [6] 22.8%

O=C(O)C1(C(=O)O)CCCCC1.[NH-]CC1(C[NH-])CCCCC1.[Pt+2]
inactive: [1] 21.8% | [2] 9.95% | [3] 27.8% | [4] 21.1% | [5] 5.85% | [6] 14.9%

c1ccc(CNc2ncnc3n[nH]nc23)cc1
inactive: [1] -14% | [2] -11.8% | [3] 1.2% | [4] 0.3% | [5] 20.1% | [6] -8.3%

CC(C)CC1OCC(C)(C)CO1
inactive: [1] -0.6% | [2] -12.4% | [3] -11.3% | [4] -7.05% | [5] -7.9% | [6] -9.8%

CN1N(c2ccccc2)C(=O)C2=NC=C(C#N)C(=N)C21C (stereo not given)
inactive: [1] 14.9% | [2] 41% | [3] 24.6% | [4] 15.9% | [5] 19.5% | [6] 42.4%

COCc1nc2c(=O)[nH]c(N)nc2[nH]c1=O
inactive: [1] 2.55% | [2] -3.55% | [3] -4.8% | [4] -0.25% | [5] 1.7% | [6] 1.1%
